Screening data: PubChem BioAssay, National Center for Advancing Translational Sciences (NCATS)
Shown are actives, neighbours in structure and some others; about 7.5% of the full set was active somewhere.
FLuc modulator = qHTS profiling assay for firefly luciferase inhibitor/activator using purifed enzyme and Km concentrations of substrates (counterscreen for miR-21 project); Luciferin 4-monooxygenase (Photinus pyralis), P08659; purified FLuc, Km substrates, luminescence inhibition; Potency, µM (titrated, usually from 57.5 µM), usual class: inhibitors; 360,000 compounds, 6.9% hits; note: nearly all actives have a fitted effect of over 55% in size
Target sequence (P08659 whole entry, looked up): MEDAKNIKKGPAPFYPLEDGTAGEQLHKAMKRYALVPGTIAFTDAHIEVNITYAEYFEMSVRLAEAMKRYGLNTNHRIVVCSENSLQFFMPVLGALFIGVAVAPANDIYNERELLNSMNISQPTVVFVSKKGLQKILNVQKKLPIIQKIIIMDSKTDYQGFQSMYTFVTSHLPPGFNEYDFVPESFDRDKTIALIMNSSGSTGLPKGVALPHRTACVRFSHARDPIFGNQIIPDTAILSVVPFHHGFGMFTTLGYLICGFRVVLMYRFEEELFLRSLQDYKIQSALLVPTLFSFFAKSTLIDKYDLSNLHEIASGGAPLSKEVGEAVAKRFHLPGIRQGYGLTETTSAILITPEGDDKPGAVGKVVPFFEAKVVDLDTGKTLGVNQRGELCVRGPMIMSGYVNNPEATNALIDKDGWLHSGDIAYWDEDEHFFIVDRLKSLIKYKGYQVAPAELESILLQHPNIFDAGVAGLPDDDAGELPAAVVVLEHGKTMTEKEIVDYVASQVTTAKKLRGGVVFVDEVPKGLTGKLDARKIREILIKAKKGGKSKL
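Purified P. pyralis luciferase (10nM final) with 10uM D-luciferin and 10uM ATP (Km levels) in 50mM Tris acetate pH 7.5, 10mM Mg acetate, 0.01% Tween-20, 0.05% BSA; qHTS 6-point titration, ~60 µM downward; luminescence read.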
ELG1 genotox = qHTS screen for small molecules that induce genotoxicity in human embryonic kidney (HEK293T) cells expressing luciferase-tagged ELG1. HEK293T ELG1-luciferase reporter, luminescence, 16 h. Potency, µM (highest dose often 46 µM), hits mostly activators. 330,000 compounds, 1.3% hits; note: nearly all actives have a fitted effect of over 60% in size
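Step 1: seed 2,000 HEK293T ELG1-luciferase cells per well. Step 2: add compound or DMSO, incubate 16 hr at 37 °C. Step 3: ONE-Glo, 30 min at room temperature, read luminescence.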
Rab9 promoter act = qHTS Assay for Rab9 Promoter Activators; Huh7 Rab9 promoter-luciferase reporter, luminescence, 24 h; Potency, µM (top dose mostly 9.22 µM), actives largely listed as activators; 320,000 compounds, 2.8% hits; AID 485297, 2010; note: nearly all actives have a fitted effect of over 60% in size
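Using Huh7 cells stably transfected with Rab9 promoter–luciferase, compounds were incubated 24 h at 37 °C, 5% CO2; luciferase luminescence was read 10 min after reagent addition.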
KinaseGlo FLuc = Counterscreen for Luciferase (Kinase-Glo TM) Inhibition; Luciferin 4-monooxygenase (Photuris pensylvanica), Q27757; Kinase-Glo luciferase, ATP luminescence, 8 min; Potency, µM (highest dose often 38.3 µM), most hits filed as inhibitors; 200,000 compounds, 0.28% hits; note: nearly all actives have a fitted effect of over 60% in size
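Substrate mix (final 50 mM imidazole pH 7.2, 50 mM KCl, 7 mM MgCl2, 10 uM ATP, 0.01% Tween 20, 0.05% BSA) plus pin-tool compound, then Kinase-Glo detection mix; 8 min ambient, luminescence read.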
SMN2 splice up = qHTS Assay for Enhancers of SMN2 Splice Variant Expression | Potency, µM (series often up to 46.1 µM), usual class: activators | 210,000 compounds, 2.8% hits | HEK293 SMN2-luciferase splicing reporter, luminescence, 30-36 h; note: nearly all actives have a fitted effect of over 55% in size
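HEK293 cells carry an SMN2 […]–luciferase reporter in which exon 7 inclusion puts luciferase in frame. Cells were plated 10-12 h before compound addition, then incubated 30-36 h at 37C. ONE-Glo luminescence was read; sodium butyrate at 4.5 mM final served as control.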
NPC1 promoter act = qHTS Assay for NPC1 Promoter Activators. AID 485313, 2010. 320,000 compounds, 2.4% hits. Huh7 NPC1 promoter luciferase reporter, 24 h. Potency, µM (titrated, usually from 9.22 µM), most hits filed as activators; note: nearly all actives have a fitted effect of over 60% in size
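Cells: Huh7 expressing luciferase under the NPC1 promoter, 1500/well. Seeded 2 h, compound added, incubated 24 h at 37 °C. Luciferase reagent, 10 min ambient, then luminescence.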
Numbers stand for hits; i = inactive; ? = inconclusive; nt = not tested or not shown; [ ] = another dose, or the depositor's remark. Calls come from the whole dose curve; as a rule, active = well fitted curve in the direction sought with a large enough effect; inconclusive = small, poorly fitted or top-dose-only effect, or another doubt; inactive = no such curve, though single readings can be large; an effect the other way counts as inactive or inconclusive.

SMILES | FLuc modulator | ELG1 genotox | Rab9 promoter act | KinaseGlo FLuc | SMN2 splice up | NPC1 promoter act
CC(C)c1ccc(-c2noc(SCC(=O)N3CCCCC3)n2)cc1 | 2.4µM | nt | nt | nt | nt | nt
Cc1ccc(-c2cc(C(=O)N3CCCCCC3)no2)cc1 | 1.51µM | ? | 0.562µM | nt | nt | 0.501µM
O=C(N=Nc1c(O)[nH]c2ccccc12)c1cc(-c2cccs2)[nH]n1 | 12µM | i | i | nt | nt | ?
O=C(c1ccco1)N1CCN(C(=O)c2ccc(-c3ccc(Cl)cc3)o2)CC1 | 17µM | i | i | nt | nt | i
O=P(O)(C(O)c1ccccc1)C(O)c1ccccc1 (stereo unspecified) | i | i | i | nt | nt | i
Cc1cc(C)cc(-n2cnc3cc(C(=O)NC4CCCCCC4)ccc32)c1 | i | nt | nt | nt | nt | nt
COc1ccccc1NC(=O)Cn1cnc2c(oc3nc4c(cc32)CCCC4)c1=O | i | i | i | nt | nt | i
CN(C)CCCNC(=O)c1cc2sc3ccccc3c2s1 | i | ? | i | i | nt | i
COc1cccc(C(=O)NCCC2=CCCCC2)c1OC | i[2.3 µM] | ? | 3.98µM | i | 12.6µM | ?
COc1ccc(-c2cn3nc(N4CCC(C(=O)Nc5cc(Cl)ccc5C)CC4)sc3n2)cc1 | i | nt | nt | nt | nt | nt
O=C(Nc1ccc(Cl)cc1Cl)C1=Cc2ccccc2OC1 | 1.9µM | 2.1µM | 1µM | i | ? | 1.4µM
CSc1nsc(SCC(=O)Nc2ccc3c(c2)OCCO3)n1 | 21.3µM | 10µM | i | i | 22.4µM | i
CC(=O)Nc1ccc(Cc2ccc3[nH]c(=O)cc(C)c3c2)cc1 | i | 21µM | i | i[7.66 µM] | i[9.22 µM] | i
Cc1[nH]n(-c2ccccc2)c(=O)c1C(c1cc(Cl)ccc1O)c1c(C)[nH]n(-c2ccccc2)c1=O | 19µM | nt | nt | nt | i | nt
COc1nc(-c2ccccc2)ccc1-c1noc(C)n1 | ? | nt | nt | i | i | nt
CC1CCC2(CC1)Nc1ccccc1C(=O)N2c1ccccc1 (stereo unspecified) | i | ? | ? | i | ? | i
CSc1ccc(/C=C/c2ccc3cccc(O)c3n2)cc1 | 2.4µM | ? | 1.3µM | i | 13µM | 3.2µM
O=C(NCCCc1nc2ccccc2n1Cc1cccc(Cl)c1)c1ccco1 | i | nt | nt | nt | i | nt
CC(=O)Nc1cccc(NC(=O)c2ccc(COc3ccccc3)cc2)c1 | 2.1µM | 15µM | 2.8µM | nt | nt | 2.8µM
CC(=O)NC1Sc2ccccc2N=C1c1ccccc1 (stereo unspecified) | 12µM | 13µM | ? | i | ? | ?
COc1cccc2cc(-c3nc(-c4cccs4)cs3)c(=O)oc12 | 5.4µM | ? | 3.5µM | i | 14µM | 3.5µM
CCOC(=O)c1ccc(NC(=O)C(CC)Sc2nc3ncccc3[nH]2)cc1 (stereo unspecified) | i | nt | nt | nt | nt | nt
CCOc1ccc(S(=O)(=O)Nc2nc3ccccc3nc2Nc2ccc(N3CCOCC3)cc2)cc1 | 11µM | i | i | i | i | i
CCOc1ccc(-c2cc(C(=O)NCC3CCCO3)c3ccccc3n2)cc1 (stereo unspecified) | 5.4µM | i | i | i | ? | i
Cc1ccsc1C(=O)Nc1ccc2c(c1)OCCO2 | 1.9µM | 2.1µM | 0.63µM | 10µM | 2.2µM | 1.3µM
SMILES | FLuc modulator | ELG1 genotox | Rab9 promoter act | KinaseGlo FLuc | SMN2 splice up | NPC1 promoter act
Oc1ccc2ccccc2c1CNc1ccc(Br)cc1 | i | i | i | nt | nt | i
CCOc1ccccc1C(=O)Oc1c(S(=O)(=O)c2ccc(C)cc2)c(C)nn1-c1ccccc1 | ? | nt | nt | nt | i | nt
Nc1cccc2c1C(=O)N(C(=O)/C=C/c1ccc(F)cc1)C2=O | 11µM | i | i | i | i | i
Cc1ccc(-c2cc(C(=O)NCc3cccnc3)no2)cc1 | 11µM | 13µM | ? | i | i | ?
COc1ccc(-c2nc(C#N)c(N3CCC(C)CC3)o2)cc1 | ? | i | i | nt | nt | i
COc1ccc2c(c1)CCc1c-2nc2ccccc2c1N1CCOCC1 | 5.36µM | i | i | nt | nt | i
CC(C)Cc1cc(C(=O)Nc2cccc(O)c2)no1 | 0.67µM | ? | ? | nt | nt | ?
CC(=O)N1CCc2c(sc3c2c(=O)n(-c2ccccc2C)c(=O)n3CC(=O)Nc2ccccc2)C1 | i | nt | nt | nt | i | nt
CCOCCc1nn2c(=O)cc(COC(=O)c3ccc4c(c3)OCO4)nc2s1 | i | nt | nt | nt | nt | nt
O=C1NCCN/C1=C\C(=O)c1ccc(Br)cc1 | 9.5µM | 10µM | 1.3µM | nt | nt | 1.3µM
Cc1cc(Nc2cccc(Cl)c2)nc(NCc2ccccc2)n1 | ? | i | i | i | i | i
Nc1[nH]ncc1-c1ccc(F)cc1 | i | i | i | i | i | i
CCc1cccc(C)c1NC(=O)c1cc(C)nc2c1c(C)nn2-c1cccc(Cl)c1C | i | nt | nt | nt | nt | nt
CCc1ccc(C(=O)CSc2nnc(C3CC3)n2C2CC2)cc1 | nt | i | i | nt | nt | i
COC(=O)c1sc(NC(=S)NC(=O)c2ccccc2F)nc1C | 8.5µM | ? | 1µM | i | i | ?
Cc1ccccc1C(=O)Nc1ccc(N2CCCC2)cc1 | 9.53µM | i | ? | ? | nt | ?
COc1ccc(CNC(=O)CSc2ncc3c(n2)-c2ccc(Cl)cc2N(Cc2ccccc2)S3(=O)=O)cc1 | i | nt | nt | nt | nt | nt
Fc1ccc(C(OCCCc2cnc[nH]2)c2ccc(F)cc2)cc1 | nt | nt | i | i | i | i
O=C(Cc1ccccc1)Nc1ccc2c(c1)OC1(CCCC1)O2 | 4.8µM | ? | 2.5µM | nt | nt | 2.5µM
CCOc1c(Cl)cc(C(=O)Nc2cccc(C(=O)O)c2)cc1Cl | 3µM | ? | 0.71µM | i | nt | 0.56µM
CCOc1ncccc1C(=O)OCC(=O)c1cc(C)n(Cc2ccco2)c1C | 0.85µM | 6.5µM | 0.5µM | i | i | 0.35µM
CC(C)c1ccc(CNCCSc2nnnn2-c2ccccc2)cc1 | i | nt | nt | nt | i | nt
Cc1cc(C)cc(OCC(=O)NCC2(N(C)C)CCCCC2)c1 | i | nt | nt | nt | nt | nt
COc1ccc(OC)c(N/C=C/C(=O)c2ccccc2)c1 | 0.067µM | ? | ? | nt | nt | ?
CC(=O)c1cc(-c2ccc(F)cc2)n(CCC(=O)Nc2cccc(C)n2)c1C | i | i | i | i | i | i
Cn1cnc2cc(NCc3cccs3)ccc21 | i | ? | i | i | i | i
O=C(N/N=C/C=C\c1ccc([N+](=O)[O-])cc1)c1cccnc1 | i | i | i | nt | nt | i
CN(Cc1ccccc1)C(=O)COC(=O)c1ccc[nH]c1=O | nt | i | nt | nt | nt | nt
COc1ccccc1NC(=O)N1CCCC1C(=O)NCc1ccccc1F (stereo unspecified) | i | i | i | i | 6.3µM | i
CC(=O)c1c(C)[nH]c(C(=O)OCC(=O)Nc2ccccc2Cl)c1C | i | i | i | i | nt | i
